Assay outcomes from PubChem.
In the library only some 21% were active in any assay of this set; here they are far more common.
Pf growth 96h = P. falciparum growth inhibition at 96 hours | P. falciparum luciferase reporter growth, 96 h | Potency, µM (top dose mostly 28.7 µM), for the others: top-dose activity change, negative = inhibition, hits mostly inhibitors | 6.9% of 320,000 active | AID 504834; active means well fitted inhibition curve with a large enough effect; inconclusive means small, poorly fitted or top-dose-only effect, or another doubt; inactive means no such curve, though single readings can be large or run the other way; further: potency means the concentration at half of the fitted maximal effect; on the % scale 0 is the no-effect control and ±100 the full control effect
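96 h incubation, 37 C, 5% CO2, of luciferase-reporter P. falciparum-infected RBCs (2% hematocrit, 0.05% parasitemia final) with test compounds; endpoint luminescence.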
NS1 inh = inhibitors of influenza NS1 protein function | Potency, µM (doses to about 46.1 µM), for inactives: top-dose activity, positive = more growth | 0.4% of 270,000 active; further: potency means the concentration at half of the fitted maximal effect; actives are rising curves; nearly all actives have a fitted effect of over 50% in size
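S. cerevisiae expressing influenza A NS1, grown in glucose, washed, then diluted 1:100 into pH 6.0 -URA galactose medium with 23 nl compound. Growth recovery read as OD600; NS1-free strain serves as control.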
Shiga inhibitor = Shiga toxin inhibition. inhibition, % at 38.7 µM. AID 2315. 9.2% of 290,000 active. Vero cells, Shiga toxin protein synthesis inhibition reporter; in the data active means inhibition mostly above about 28%, no sharp cut-off; inactive means mostly below about 43%; further: 0% is about no effect
Pf growth 48h = P. falciparum growth inhibition at 48 hours (one generation). P. falciparum luciferase growth in erythrocytes, 48 h. Potency, µM (titrated, usually from 28.7 µM), without a hit: top-dose activity change, negative = inhibition, most hits filed as inhibitors. 5.9% of 310,000 active. AID 504832; active means well fitted inhibition curve with a large enough effect; inconclusive means small, poorly fitted or top-dose-only effect, or another doubt; inactive means no such curve, though single readings can be large or run the other way; further: potency means the concentration at half of the fitted maximal effect; on the % scale 0 is the no-effect control and ±100 the full control effect
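Here the parasites carry a stable luciferase gene and grow inside erythrocytes in Albumax-based RPMI medium with compound for one erythrocytic cycle. Activity is scored as loss of luminescent signal.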
CHX counter = counter-screen hit for Shiga toxin inhibitors, cycloheximide | AID 2314 | max response, % | cell reporter, cycloheximide protein synthesis inhibition counterscreen | 12% of 300,000 active; in the data active means max response mostly above about 13%, no sharp cut-off; inactive means mostly below about 14%; further: read at 38.3 µM for the half of the compounds with a filed dose; 0% is about no effect
SARS PLP yeast = inhibitors of SARS-CoV papain-like protease in yeast; Potency, µM (series often up to 32.9 µM), inactives show at the highest dose activity, positive = growth rescue, usual class: activators; S. cerevisiae expressing SARS-CoV PLpro, growth rescue; 0.19% of 330,000 active; further: potency means the concentration at half of the fitted maximal effect; 0% is about no effect; nearly all actives have a fitted effect of over 55% in size
* = called active by the depositor. Unless noted, the call rests on the fitted dose curve.

Cn1cnnc1SCC(=O)Nc1ccc2nc(SCc3ccccc3)sc2c1 was read as Pf growth 96h 195%, NS1 inh -1%, Shiga inhibitor 101*, CHX counter 90* and SARS PLP yeast -1%.
COc1ccc(Cc2nc(-c3cccc(C)c3)no2)cc1 was read as Pf growth 96h 15µM*, NS1 inh 1%, Shiga inhibitor 112*, CHX counter 52* and SARS PLP yeast inconclusive.
O=C(N/N=C/c1ccc[nH]1)c1ccccc1[N+](=O)[O-] was read as Pf growth 96h inconclusive, NS1 inh 5%, Shiga inhibitor -2, Pf growth 48h 16%, CHX counter -4 and SARS PLP yeast 8%.
Screening CC(=O)Nc1ccc(SCC(CC(C)C)N2CCN(CC(C)C)CCC2=O)cc1 (stereo not given) returned Shiga inhibitor -13 and CHX counter -10.
Screening Fc1ccc(CNc2nc(-c3cccnc3)nc3ccccc23)cc1 returned Pf growth 96h inconclusive, NS1 inh -38%, Shiga inhibitor -6, Pf growth 48h 12µM*, CHX counter 7 and SARS PLP yeast -13%.
Screening CCNc1nc(NC(C)(C)C)nc(N2CCCCC2)n1 returned Pf growth 96h 33%, NS1 inh -45%, Shiga inhibitor 23, Pf growth 48h inconclusive, CHX counter -3 and SARS PLP yeast -1%.
Screening CC(C)(C)N1C(=O)c2ccccc2NC(=O)N1Cc1ccc(Br)cc1 returned Pf growth 96h 8.3µM*, NS1 inh -8%, Shiga inhibitor -12, CHX counter -3 and SARS PLP yeast -5%.
Screening O=C(COc1ccccc1)NC1CCCN(Cc2ccccc2F)C1 (stereo not given) returned Pf growth 96h inconclusive, NS1 inh -12%, Shiga inhibitor 3, Pf growth 48h inconclusive, CHX counter -3 and SARS PLP yeast -5%.
`COC(=O)c1ccc(/C=C/C(=O)c2ccc(OC)c(OC)c2)cc1` gave Pf growth 96h inconclusive, NS1 inh -18%, Shiga inhibitor 22, Pf growth 48h 10µM*, CHX counter 13 and SARS PLP yeast -17%.
Screening CCOc1ccc(C(=O)NCc2cccs2)cc1 returned Pf growth 96h 0.66µM*, NS1 inh -14%, Shiga inhibitor 83*, Pf growth 48h 17%, CHX counter 14 and SARS PLP yeast 5%.
Screening COc1ccc(OCCOCCN2CCN(C)CC2)cc1 returned Pf growth 96h 19%, NS1 inh 18%, Shiga inhibitor -1, Pf growth 48h 27%, CHX counter -3 and SARS PLP yeast -1%.
CCN(CC)c1ccc(C=Nc2cc(C)cc(C)c2)c(O)c1 was read as Pf growth 96h -12%, NS1 inh 3%, Shiga inhibitor 6, Pf growth 48h 23%, CHX counter -2 and SARS PLP yeast 5%.
`CC(=O)c1cnc2nc(SCc3cccc(C)c3)nn2c1C` gave Pf growth 96h 175%, NS1 inh -7%, Shiga inhibitor 9, Pf growth 48h 159%, CHX counter 9.4* and SARS PLP yeast 1%.
Screening Cc1c(/C=N/NC(=O)CNc2ccccc2)c2ccccn2c1C(=O)c1ccccc1 returned Pf growth 96h 2.9µM*, NS1 inh inconclusive, Shiga inhibitor -9, Pf growth 48h 2.1µM*, CHX counter 1 and SARS PLP yeast 0%.
For Cc1ccc(C)c(N2CCN(c3ccc4cc(S(=O)(=O)N5CCCCC5)ccc4n3)CC2)c1 the results were Pf growth 96h 9.3µM*, NS1 inh 5%, Shiga inhibitor -5, Pf growth 48h 1%, CHX counter 11 and SARS PLP yeast 4%.
Cc1nn2c(N3CCN(C)CC3)cc(C(C)(C)C)nc2c1-c1ccccc1 was read as Pf growth 96h 3.3µM*, NS1 inh -1%, Shiga inhibitor -6, Pf growth 48h inconclusive, CHX counter 7 and SARS PLP yeast 0%.
`O=C(CNC(=O)c1ccccc1)Nc1ccsc1C(=O)O` gave Pf growth 96h inconclusive, NS1 inh 2%, Shiga inhibitor 7, Pf growth 48h 12%, CHX counter -2 and SARS PLP yeast 0%.
`C=CC12C=CC=CN1C(C(=O)OC)=C(C(=O)OC)C(C(=O)OC)=C2C(=O)OC` (stereo not given) gave Pf growth 96h 0%, NS1 inh -31%, Shiga inhibitor -4, Pf growth 48h -10%, CHX counter -1 and SARS PLP yeast 13%.
Screening COC(=O)c1ccc(C(=O)OC)c(N)c1 returned Pf growth 96h 34%, NS1 inh -11%, Shiga inhibitor 17, Pf growth 48h 39%, CHX counter 13 and SARS PLP yeast 3%.
`COc1cc(/C=C/C(=O)O)ccc1OS(=O)(=O)c1c(C)c(C)cc(C)c1C` gave Pf growth 96h -71%, Pf growth 48h 10µM* and SARS PLP yeast 6%.
For COc1cc(Br)c(CN2C(=O)NC3(CCCCCC3)C2=O)cc1OC the results were Pf growth 96h 0%, NS1 inh -2%, Shiga inhibitor -4, Pf growth 48h -1%, CHX counter 2 and SARS PLP yeast 0%.
For CC(NC(=O)c1cc2ccccc2oc1=O)c1ccccc1 (stereo not given) the results were Pf growth 96h 12µM*, NS1 inh -24%, Shiga inhibitor 47*, Pf growth 48h 11%, CHX counter 20* and SARS PLP yeast -11%.
For CCO[C@H]1OC(C(=O)N2CCN(Cc3ccccc3)CC2)=C[C@@H](c2ccccc2)[C@@H]1CCCO the results were Pf growth 96h inconclusive, NS1 inh -4%, Shiga inhibitor -16, Pf growth 48h inconclusive, CHX counter -3 and SARS PLP yeast 0%.
Cc1ccc(C)c(OCCOCCN2CC(C)OC(C)C2)c1C (stereo not given) was read as Pf growth 96h inconclusive, NS1 inh -10%, Shiga inhibitor -16, CHX counter 8 and SARS PLP yeast -7%.
Cc1cc(CN2CCCC(N3CCc4ccccc4C3)C2)cc(C)c1O (stereo not given) was read as Pf growth 96h 10µM*, NS1 inh 8%, Shiga inhibitor -7, Pf growth 48h inconclusive, CHX counter -4 and SARS PLP yeast 2%.
`CC1(C)CC(=O)C(C=NCCN2CCN(C3CC(=O)N(c4ccc(Br)cc4)C3=O)CC2)=C(O)C1` (stereo not given) gave Pf growth 96h 13µM*, NS1 inh -3%, Shiga inhibitor -5, Pf growth 48h 31%, CHX counter -3 and SARS PLP yeast -4%.
`COc1ccc(-c2cccc(C3C4C=CCCC4(C)C(=O)N3Cc3ccccc3)c2)cc1` (stereo not given) gave Shiga inhibitor 24 and CHX counter 10.
Screening COc1ccccc1NC(=O)Nc1ccc(NC(=O)c2ccccc2O)cc1 returned Pf growth 96h 5%, NS1 inh -5%, Shiga inhibitor 14, Pf growth 48h -4%, CHX counter 8 and SARS PLP yeast -1%.
Screening Cc1ccc(S(=O)(=O)N/N=C/c2cc(Br)ccc2O)cc1 returned Pf growth 96h 38%, NS1 inh -8%, Shiga inhibitor -12, Pf growth 48h 33%, CHX counter 1 and SARS PLP yeast -4%.
For FC(F)(F)c1ccc(-c2csc(-c3ccno3)n2)cc1 the results were Pf growth 96h 3%, NS1 inh 0%, Shiga inhibitor 84*, Pf growth 48h 57%, CHX counter 39* and SARS PLP yeast -1%.
`COc1ccccc1N(CC(=O)N/N=C/c1ccccc1C(=O)O)S(C)(=O)=O` gave Pf growth 96h 40%, NS1 inh -3%, Shiga inhibitor -4, Pf growth 48h 47%, CHX counter -2 and SARS PLP yeast 0%.
